PubChem BioAssay (Tox21)
Results filed as inconclusive are left out. Calls of active or inactive are those of the source. Unless noted, calls come from the whole dose curve; as a rule, active = well fitted curve in the direction sought with a large enough effect in the repeat runs; inconclusive = weak or mixed curves; inactive = no such curve, though single readings can be large; an effect the other way counts as inactive or inconclusive.

Experiments:
[1] = target: Aryl hydrocarbon receptor (Homo sapiens) (UniProt P35869); test: qHTS assay to identify small molecule that activate the aryl hydrocarbon receptor (AhR) signaling pathway (AID 743085);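 note: HG2L7.5c1 human HepG2 liver cells with stably integrated DRE-driven firefly reporter; series mostly up to about 70 µM; nearly all actives have a fitted effect of over 15% in size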
Sequence of Aryl hydrocarbon receptor (Homo sapiens) (P35869 whole entry, looked up): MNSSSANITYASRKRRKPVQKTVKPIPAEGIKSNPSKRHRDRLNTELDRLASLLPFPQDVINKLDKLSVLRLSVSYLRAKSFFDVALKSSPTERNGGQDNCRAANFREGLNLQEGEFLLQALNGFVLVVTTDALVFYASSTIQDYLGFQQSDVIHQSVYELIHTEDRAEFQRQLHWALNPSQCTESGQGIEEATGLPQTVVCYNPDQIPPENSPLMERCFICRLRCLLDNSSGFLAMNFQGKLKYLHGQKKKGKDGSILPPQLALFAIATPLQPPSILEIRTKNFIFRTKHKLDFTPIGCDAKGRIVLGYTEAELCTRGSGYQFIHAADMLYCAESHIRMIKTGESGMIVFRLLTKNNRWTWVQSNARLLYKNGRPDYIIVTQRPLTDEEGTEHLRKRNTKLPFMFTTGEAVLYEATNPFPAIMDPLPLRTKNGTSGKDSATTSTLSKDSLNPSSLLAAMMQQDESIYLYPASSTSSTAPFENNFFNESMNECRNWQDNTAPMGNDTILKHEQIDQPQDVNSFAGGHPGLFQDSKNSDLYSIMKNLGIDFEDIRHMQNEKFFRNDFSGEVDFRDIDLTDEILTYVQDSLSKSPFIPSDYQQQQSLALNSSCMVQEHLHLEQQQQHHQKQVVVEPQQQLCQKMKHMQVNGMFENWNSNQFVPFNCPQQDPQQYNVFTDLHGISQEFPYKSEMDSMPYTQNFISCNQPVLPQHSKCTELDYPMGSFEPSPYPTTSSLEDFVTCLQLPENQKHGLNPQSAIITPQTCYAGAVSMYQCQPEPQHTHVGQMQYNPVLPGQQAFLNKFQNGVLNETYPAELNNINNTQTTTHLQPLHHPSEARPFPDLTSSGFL
Summary of the method: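 Measured in HG2L7.5c1 cells: CellTiter-Fluor signal (30 min incubation, 37C) for viability, then luciferase luminescence (30 min, room temperature). Compound contact time was 24 h at 37C, following a 5 h pre-incubation.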

[2] = qHTS assay to identify small molecule that activate the aryl hydrocarbon receptor (AhR) signaling pathway - cell viability counter screen (AID 743086);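 note: HepG2 liver cells carrying the AhR DRE luciferase reporter; series mostly up to about 70 µM; nearly all actives have a fitted effect of over 45% in size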
Summary of the method: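 HepG2-AhR-luc (HG2L7.5c1) cells, 4000/well, were preincubated 5 h at 37C, exposed to compound in qHTS format for 24 hr at 37C, then given CellTiter-Fluor for 30 min; viability was read as fluorescence in the reporter wells.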

[3] = qHTS assay to identify small molecule antagonists of the peroxisome proliferator-activated receptor gamma (PPARg) signaling pathway - cell viability counter screen (AID 743194); note: nearly all actives have a fitted effect of over 55% in size
Summary of the method: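 PPARg-UAS-bla HEK293H cells were plated, rested 5 h at 37 C, then treated with compounds plus rosiglitazone (50 nM final) for 17 h at 37 C; viability was then read by CellTiter-Glo luminescence after 30 min at room temperature.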

[4] = qHTS assay for small molecule agonists of the antioxidant response element (ARE) signaling pathway (AID 743202; active = well fitted activation curve with a large enough effect in the signal ratio in the repeat runs, not every such curve was filed as active; the % refers to the signal ratio)
Summary of the method: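 Read-out: LiveBLAzer B/G FRET substrate fluorescence after 2 h at room temperature, following 16 h compound treatment at 37 C of HepG2 cells carrying an ARE-driven beta-lactamase reporter.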

[5] = qHTS assay for small molecule agonists of the antioxidant response element (ARE) signaling pathway - cell viability counter screen (AID 743203; calls by dose curve; note: nearly all actives have a fitted effect of over 55% in size)
Summary of the method: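 HepG2 cells carrying ARE-driven beta-lactamase; 2,000 cells/well; 5 hrs plating; compound pinned from DMSO; 16 hrs 37C/5% CO2; CellTiter-Glo added; 30 min RT; luminescence.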

[6] = qHTS assay for small molecule activators of the heat shock response signaling pathway - cell viability counter screen (AID 743209); note: nearly all actives have a fitted effect of over 50% in size
Summary of the method: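 Luminescence from CellTiter-Glo, added after the beta-lactamase FRET read, gave the viability signal. Cells were HSE-bla HeLa treated with DMSO-dissolved compounds for 5 h at 37 C following overnight plating.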

[7] = qHTS assay for small molecule activators of the heat shock response signaling pathway (AID 743210; active = well fitted activation curve with a large enough effect in the signal ratio in the repeat runs, with a control signal flat, not every such curve was filed as active; the % refers to the signal ratio; note: series mostly up to about 63 µM)
Summary of the method: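 HSE-bla HeLa cells (beta-lactamase reporter under heat shock response elements) were exposed to compounds for 5 h at 37 C, then loaded with LiveBLAzer B/G FRET substrate for 2.5 h at room temperature before fluorescence reading.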

[8] = qHTS assay to identify small molecule agonists of the peroxisome proliferator-activated receptor delta (PPARd) signaling pathway - cell viability counter screen (AID 743211); note: nearly all actives have a fitted effect of over 55% in size
Summary of the method: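 Following 5 h plating at 37 C and 5% CO2, PPARd UAS-bla HEK293H cells took up test compounds for 17 h. Viability was quantified by luminescence 30 min after CellTiter-Glo addition at room temperature.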

[9] = target: Peroxisome proliferator-activated receptor delta (Homo sapiens) (UniProt Q03181); test: qHTS assay to identify small molecule agonists of the peroxisome proliferator-activated receptor delta (PPARd) signaling pathway (AID 743212; calls by dose curve)
Sequence of Peroxisome proliferator-activated receptor delta (Homo sapiens) (Q03181 whole entry, looked up): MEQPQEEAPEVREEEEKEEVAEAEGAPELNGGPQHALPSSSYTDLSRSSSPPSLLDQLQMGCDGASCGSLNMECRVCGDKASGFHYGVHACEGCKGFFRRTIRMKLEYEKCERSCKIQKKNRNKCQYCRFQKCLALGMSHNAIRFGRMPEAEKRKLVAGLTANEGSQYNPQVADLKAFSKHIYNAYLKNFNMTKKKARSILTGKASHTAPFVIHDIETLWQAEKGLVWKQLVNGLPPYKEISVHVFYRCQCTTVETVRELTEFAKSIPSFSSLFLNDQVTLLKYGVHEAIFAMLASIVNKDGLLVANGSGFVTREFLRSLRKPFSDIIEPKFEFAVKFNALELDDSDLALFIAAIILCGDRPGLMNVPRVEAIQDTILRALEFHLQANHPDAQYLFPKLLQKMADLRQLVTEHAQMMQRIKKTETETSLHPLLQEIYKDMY
Summary of the method: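 GeneBLAzer PPARd UAS-bla HEK293H cells (beta-lactamase reporter under UAS control), plated and rested 5 h at 37 C, then exposed to compounds in DMSO at 37 C; LiveBLAzer B/G FRET substrate added, 2 h room temperature, fluorescence read.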

[10] = qHTS assay to identify small molecule antagonists of the peroxisome proliferator-activated receptor delta (PPARd) signaling pathway - cell viability counter screen (AID 743213); note: nearly all actives have a fitted effect of over 50% in size
Summary of the method: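 Agonist-stimulated (L165041, 300 nM final) HEK293H PPARd UAS-bla cells are exposed to compounds for 17 h at 37 C, and ATP-based luminescence (CellTiter-Glo) from the same wells reports cytotoxicity.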

[11] = target: Peroxisome proliferator-activated receptor delta (Homo sapiens) (UniProt Q03181); test: qHTS assay to identify small molecule antagonists of the peroxisome proliferator-activated receptor delta (PPARd) signaling pathway (AID 743215; active = well fitted inhibition curve with a large enough effect in the signal ratio in the repeat runs, not every such curve was filed as active; the % refers to the signal ratio; note: series mostly up to about 62 µM)
Summary of the method: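 Read-out is beta-lactamase FRET fluorescence, measured 2 h after substrate addition at room temperature. Beforehand, UAS-bla HEK293H cells carrying the PPARd reporter were exposed to compounds with L165041 at 300 nM final for 17 h at 37 C.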

[12] = target: Bile acid receptor (Homo sapiens) (UniProt Q96RI1); test: qHTS assay to identify small molecule antagonists of the farnesoid-X-receptor (FXR) signaling pathway (AID 743217; active = well fitted inhibition curve with a large enough effect in the signal ratio in the repeat runs, not every such curve was filed as active; the % refers to the signal ratio)
Sequence of Bile acid receptor (Homo sapiens) (Q96RI1 whole entry, looked up): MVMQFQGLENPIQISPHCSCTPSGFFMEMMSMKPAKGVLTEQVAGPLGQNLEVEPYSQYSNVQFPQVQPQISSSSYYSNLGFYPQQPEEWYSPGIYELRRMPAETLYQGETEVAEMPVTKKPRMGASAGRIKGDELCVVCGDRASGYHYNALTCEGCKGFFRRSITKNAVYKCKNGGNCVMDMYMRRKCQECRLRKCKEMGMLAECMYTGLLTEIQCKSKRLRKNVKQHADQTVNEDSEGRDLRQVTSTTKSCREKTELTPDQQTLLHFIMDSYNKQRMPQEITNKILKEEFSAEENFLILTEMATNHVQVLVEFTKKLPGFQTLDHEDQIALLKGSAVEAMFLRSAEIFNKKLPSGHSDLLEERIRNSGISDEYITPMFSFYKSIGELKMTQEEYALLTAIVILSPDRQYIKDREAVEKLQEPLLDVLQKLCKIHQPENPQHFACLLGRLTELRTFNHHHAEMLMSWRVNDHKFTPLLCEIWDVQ
Summary of the method: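 HEK 293T FXR-UAS-bla, 5000 cells/well; compound + CDCA 50 uM final; 16 h, 37 °C; B/G FRET substrate 2 h RT; fluorescence.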

[13] = qHTS assay to identify small molecule agonists of the farnesoid-X-receptor (FXR) signaling pathway - cell viability counter screen (AID 743218); note: nearly all actives have a fitted effect of over 45% in size
Summary of the method: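 HEK 293T FXR-bla cells; 5 h pre-incubation, 16 h compound exposure at 37 C; LiveBLAzer substrate 2 h RT, then CellTiter-Glo 30 min RT, luminescence.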

[14] = target: Bile acid receptor (Homo sapiens) (UniProt Q96RI1); test: qHTS assay to identify small molecule agonists of the farnesoid-X-receptor (FXR) signaling pathway (AID 743220; active = well fitted activation curve with a large enough effect in the signal ratio in the repeat runs, not every such curve was filed as active; the % refers to the signal ratio)
Summary of the method: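 Beta-lactamase reporter under UAS control in GeneBLAzer FXR HEK 293T cells (5000/well) measured with LiveBLAzer FRET substrate after 2 h at room temperature. Compound exposure lasted 16 h at 37C.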

[15] = qHTS assay to identify small molecule antagonists of the farnesoid-X-receptor (FXR) signaling pathway - cell viability counter screen (AID 743221; active = well fitted cell-killing curve with a large enough effect in the repeat runs, not every such curve was filed as active; note: nearly all actives have a fitted effect of over 50% in size)
Summary of the method: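 Compound effects on cell number were measured as CellTiter-Glo luminescence in HEK 293T cells expressing FXR-UAS-bla, after 16 h at 37 C with 50 uM CDCA (final).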

[16] = target: Vitamin D3 receptor (Homo sapiens) (UniProt P11473); test: qHTS assay to identify small molecule agonists of the vitamin D receptor (VDR) signaling pathway (AID 743222; calls by dose curve)
Sequence of Vitamin D3 receptor (Homo sapiens) (P11473 whole entry, looked up): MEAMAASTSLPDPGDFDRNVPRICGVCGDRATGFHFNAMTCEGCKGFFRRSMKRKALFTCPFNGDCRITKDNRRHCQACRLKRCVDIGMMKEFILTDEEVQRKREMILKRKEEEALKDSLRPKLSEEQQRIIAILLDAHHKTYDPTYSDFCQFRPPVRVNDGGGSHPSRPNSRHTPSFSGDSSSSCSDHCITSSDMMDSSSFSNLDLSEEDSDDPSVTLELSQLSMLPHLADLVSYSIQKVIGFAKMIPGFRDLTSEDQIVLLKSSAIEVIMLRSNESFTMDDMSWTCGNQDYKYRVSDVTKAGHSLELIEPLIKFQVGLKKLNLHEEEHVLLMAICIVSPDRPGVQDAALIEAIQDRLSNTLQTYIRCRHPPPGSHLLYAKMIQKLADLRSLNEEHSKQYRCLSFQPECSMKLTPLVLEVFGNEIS
Summary of the method: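 VDR-bla cells, 2,000/well; 4 h preincubation 37C; cpd (DMSO) 16 h; LiveBLAzer B/G substrate 2 h RT; fluorescence intensity read.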

[17] = target: Peroxisome proliferator-activated receptor gamma (Homo sapiens) (UniProt P37231); test: qHTS assay to identify small molecule agonists of the peroxisome proliferator-activated receptor gamma (PPARg) signaling pathway (AID 743094; active = well fitted activation curve with a large enough effect in the signal ratio in the repeat runs, not every such curve was filed as active; the % refers to the signal ratio)
Sequence of Peroxisome proliferator-activated receptor gamma (Homo sapiens) (P37231 whole entry, looked up): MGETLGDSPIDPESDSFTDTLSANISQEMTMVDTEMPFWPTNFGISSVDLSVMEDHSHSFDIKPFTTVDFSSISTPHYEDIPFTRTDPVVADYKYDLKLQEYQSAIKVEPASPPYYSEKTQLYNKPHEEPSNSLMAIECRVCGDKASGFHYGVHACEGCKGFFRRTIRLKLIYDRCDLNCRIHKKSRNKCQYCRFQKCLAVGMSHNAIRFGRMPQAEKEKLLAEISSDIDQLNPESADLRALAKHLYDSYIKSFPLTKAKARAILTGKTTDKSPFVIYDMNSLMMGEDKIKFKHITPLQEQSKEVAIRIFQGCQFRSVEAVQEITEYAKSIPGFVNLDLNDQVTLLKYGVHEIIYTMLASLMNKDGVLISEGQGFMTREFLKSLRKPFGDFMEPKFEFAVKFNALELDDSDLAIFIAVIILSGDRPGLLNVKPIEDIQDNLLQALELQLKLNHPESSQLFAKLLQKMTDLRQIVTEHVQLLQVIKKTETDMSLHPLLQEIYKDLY
Summary of the method: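 Beta-lactamase FRET fluorescence was the read-out after a 1 h room-temperature substrate step, following 17 h compound treatment at 37C of HEK293H cells expressing a UAS-driven bla reporter responsive to PPARg.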

[18] = target: Peroxisome proliferator-activated receptor gamma (Homo sapiens) (UniProt P37231); test: qHTS assay to identify small molecule antagonists of the peroxisome proliferator-activated receptor gamma (PPARg) signaling pathway (AID 743191; calls by dose curve; note: series mostly up to about 63 µM; nearly all actives have a fitted effect of over 30% in size)
Summary of the method: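 GeneBLAzer PPARg UAS-bla HEK293H cells carrying a UAS-driven beta-lactamase reporter were plated at 3000 cells/well, preincubated 5 h at 37C, then given compound for 17 h at 37C; LiveBLAzer B/G FRET substrate was read after 1 h at room temperature.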

[19] = target: Vitamin D3 receptor (Homo sapiens) (UniProt P11473); test: qHTS assay to identify small molecule antagonists of the vitamin D receptor (VDR) signaling pathway (AID 743223; active = well fitted inhibition curve with a large enough effect in the signal ratio in the repeat runs, not every such curve was filed as active; the % refers to the signal ratio)
Summary of the method: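 Beta-lactamase activity in VDR-bla cells is measured by FRET substrate fluorescence (2 h, room temperature) after cells spend 16 h at 37C with test compound and 3 nM final 1alpha,25-dihydroxyvitamin D3.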

[20] = qHTS assay to identify small molecule agonists of the vitamin D receptor (VDR) signaling pathway - cell viability counter screen (AID 743224); note: series mostly up to about 63 µM; nearly all actives have a fitted effect of over 50% in size
Summary of the method: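 Luminescence from CellTiter-Glo, read after 30 min at room temperature, reports viability of VDR-bla cells treated with compounds for 16 h at 37C in the wells used for the beta-lactamase FRET read.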

Measured: Potency

O=C[O][Al]([O]C=O)[O]C=O
not listed: [17] | [18] | [19] | [20]
inactive: all other assays above

OCC(O)CN1CCN(c2ccccc2)CC1 (stereo not given)
not listed: [2] | [7] | [16] | [19] | [20]
inactive: all other assays above

CC(C)COC(=O)c1ccccc1
not listed: [4] | [5] | [6] | [7] | [12] | [14] | [15] | [18]
inactive: all other assays above

C[C@@H](O)C(=O)O
not listed: [6] | [11] | [12] | [17] | [18] | [19] | [20]
inactive: all other assays above

COS(=O)(=O)O
not listed: [7] | [9] | [11] | [12] | [16] | [17] | [18]
inactive: all other assays above

CCO[Si](CC)(OCC)OCC
not listed: [7] | [12] | [13] | [14] | [17] | [18] | [19]
inactive: all other assays above

CCCCCCCCCCCCCCCCCCOCCO
not listed: [2] | [10] | [12] | [20]
inactive: all other assays above

C/C(CC(C)C)=N\O
not listed: [3] | [12] | [14] | [16] | [17] | [18]
inactive: all other assays above

O=C1CCC(=O)N1Cl
not listed: [2] | [6] | [7] | [12] | [14] | [16]
inactive: all other assays above

CC1c2ccccc2CN1NC(=O)c1ccc(Cl)c(S(N)(=O)=O)c1 (stereo not given)
not listed: [1] | [6] | [11] | [16] | [19]
inactive: all other assays above

CC1(C)[C@H]2CC[C@](C)(C2)[C@H]1O
not listed: [1]
inactive: all other assays above

C=CCSSCCC
not listed: [1] | [3] | [6] | [12] | [14] | [19]
inactive: all other assays above

CCOC(=O)CC1(C)OCC(C)O1 (stereo not given)
not listed: [2] | [3] | [7] | [12] | [14] | [16] | [18] | [19]
inactive: all other assays above

CC1CC(=O)CC(C)(C)C1 (stereo not given)
not listed: [2] | [11] | [12] | [14] | [18] | [19]
inactive: all other assays above

C=C(C)C1CC=C(C)C(=O)C1 (stereo not given)
not listed: [2] | [9] | [11] | [12] | [14] | [16] | [18] | [20]
inactive: all other assays above

Nc1nc(-c2ccccc2)c(Br)c(=O)[nH]1
not listed: [1] | [6] | [12] | [14] | [16]
inactive: all other assays above

CCOc1cccc(N)c1
not listed: [2] | [12] | [14] | [17] | [19]
inactive: all other assays above

OC[C@H]1O[C@@H](O[C@@H]2[C@@H](CO)O[C@](O)(CO)[C@H]2O)[C@H](O)[C@@H](O)[C@H]1O
not listed: [1] | [9] | [11] | [12] | [14] | [16] | [19]
inactive: all other assays above
